Outcome and Potency data for 56 compounds are collected here from PubChem BioAssay (NCATS).

The target of one assay is Papain (Carica papaya) (UniProt P00784). Briefly: Primary qHTS assay for inhibitors of the protease papain (AID 1645873).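 Also: papain turnover of Z-FR-AMC read as the AMC fluorescence gain over 10 min; series mostly up to about 50 µM.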
Assay [1] in a line: Primary qHTS for inhibitors of nuclear receptor binding SET domain protein 2 (NSD2) in an isogenic RCH-ACV NSD2 p.E1099K mutant (9B) (AID 1645876). Also: nearly all actives have a fitted effect of over 70% in size. Also: potency is read from the fitted curve at half-maximal effect.
Assay [2] can be described thus: Primary qHTS for inhibitors of nuclear receptor binding SET domain protein 2 (NSD2) in an RCH-ACV wild type WT cells (2C) (AID 1645877; also: nearly all actives have a fitted effect of over 70% in size; also: potency is read from the fitted curve at half-maximal effect). (Quantitative high-throughput screening tests each substance at several concentrations.)

Where “and” joins values, the source holds several entries; their conditions need not be identical. Identical values can stand only once. Results filed as inconclusive are left out. Calls of active or inactive are those of the source. Calls follow the shape of the dose curve; as a rule, active = well fitted curve in the direction sought with a large enough effect; inconclusive = small, poorly fitted or top-dose-only effect, or another doubt; inactive = no such curve, though single readings can be large; an effect the other way counts as inactive or inconclusive.

Chain of Papain (Carica papaya) (P00784 whole entry, looked up, the tested form may be a part): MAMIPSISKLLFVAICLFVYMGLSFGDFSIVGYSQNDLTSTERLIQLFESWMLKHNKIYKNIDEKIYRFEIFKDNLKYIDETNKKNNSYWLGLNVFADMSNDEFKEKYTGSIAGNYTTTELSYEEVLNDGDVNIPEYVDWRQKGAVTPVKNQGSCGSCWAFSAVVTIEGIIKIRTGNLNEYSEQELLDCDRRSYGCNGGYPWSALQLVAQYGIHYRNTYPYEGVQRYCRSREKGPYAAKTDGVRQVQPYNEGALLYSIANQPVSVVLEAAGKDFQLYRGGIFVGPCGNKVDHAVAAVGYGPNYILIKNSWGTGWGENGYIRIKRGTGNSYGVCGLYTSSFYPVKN

Turning to `O=c1c2ccccc2nc2n1CCc1c-2[nH]c2ccccc12`, in the assay with Papain (Carica papaya), the compound was called inactive.
`COc1cc(OC2CCN(C)CC2)ccc1Nc1ncc2c(n1)n(C1CCCC1)c(=O)n2C`: the Potency in assay [1] was 5.25 µM (active); in assay [2], 3.72 µM (active).
Taken in the same sequence, the figures for `Cc1ccc(CN2CCNCC2)cc1NC(=O)CNc1ccc(F)c(F)c1` were “inactive” and “inactive”.
Take `CC1(C)CC(=O)c2c(C(F)(F)F)nn(-c3ccc(C(N)=O)c(NC4CCC(OC(=O)CN)CC4)c3)c2C1` (centres undefined): the Potency in assay [1] was 103 nM (active) and 74.2 nM (active); in assay [2], 81.7 nM (active) and 118 nM (active).
Regarding `O=C(O)[C@H](Cc1c[nH]c2ccccc12)N1C(=O)c2ccccc2C1=O`, the Potency result in assay [1] was “inactive”.
As for `O=C(CCCCCCC(=O)Nc1ccc([C@H]2O[C@@H](CSc3nc(-c4ccccc4)c(-c4ccccc4)o3)C[C@@H](c3ccc(CO)cc3)O2)cc1)NO`, the Potency in assay [1] was 2.58 µM (active) and 4.28 µM (active); in assay [2], 2.58 µM (active) and 4.28 µM (active).
`O=C(Nc1ncc(-c2cc(C(F)F)nn2-c2c(Cl)cccc2Cl)s1)C1CC1`: the Potency was 0.934 µM (active) in assay [1] and 0.417 µM (active) in assay [2].
Regarding `C[C@]12CC[C@H](O)CC1=CCC1C2CC[C@]2(C)C(n3cnc4ccccc43)=CCC12` (some centres undefined), the Potency entry in assay [1] was “inactive”.
For `O=C(c1ccc(Nc2nccc(-c3cc4ccccc4s3)n2)cc1)N1CCC(N2CCCC2)CC1`, the Potency in assay [1] was 1.45 µM (active) and 1.66 µM (active); in assay [2], 1.63 µM (active) and 1.66 µM (active).
As for `COC(=O)Nc1nc2ccc(C(=O)c3ccc(F)cc3)cc2[nH]1`, the Potency in assay [1] is 1.29 µM (active) and 468 nM (active); in assay [2], 1.03 µM (active) and 372 nM (active).
For the compound `COc1cc2nccc(Oc3ccc(NC(=O)C4(C(=O)Nc5ccc(F)cc5)CC4)cc3)c2cc1OC`, the Potency in assay [1] is 3.65 µM (active) and 5.25 µM (active); in assay [2] it was 4.09 µM (active) and 4.68 µM (active).
In the case of `CC(C)c1ccc(Cn2ccc3c4c(N)nc(NC5CC5)nc4ccc32)cc1`, the Potency in assay [1] is 0.372 µM (active).
Turning to `COc1ccc(C(=O)CC2(O)C(=O)Nc3c(Cl)ccc(Cl)c32)cc1` (centres undefined), the Potency is 2.58 µM (active) in assay [1] and 1.83 µM (active) in assay [2].
On to `Nc1ncnc2c1c(-c1cccc(OCc3ccccc3)c1)cn2C1CC(CN2CCCC2)C1` (centres undefined), for which the Potency in assay [1] was 11.8 µM (active).
The same measure, in the same setting: for `O=C(O)C1(Cc2cccc(Nc3nccs3)n2)CCC(Oc2cccc(Cl)c2F)CC1` (centres undefined) the value was 1.45 µM (active); for `Cc1ccc(C(=O)Nc2cccc(C(F)(F)F)c2)cc1-c1ccc2nc(NCCN3CCOCC3)ncc2c1`, 1.45 µM (active) and 2.63 µM (active).
Take `COc1cc(Nc2ncc(F)c(Nc3ccc4c(n3)N(COP(=O)(O)O)C(=O)C(C)(C)O4)n2)cc(OC)c1OC`: the Potency in assay [1] is 1.29 µM (active) and 5.17 µM (active) and 1.48 µM (active); in assay [2], 1.15 µM (active) and 5.17 µM (active) and 1.66 µM (active).
`CC(C)(C)c1cc(NC(=O)Nc2ccc(-c3cn4c(n3)sc3cc(OCCN5CCOCC5)ccc34)cc2)no1`: the Potency result in assay [1] and in assay [2] was “inactive” in each case.
Regarding `Cn1cc(-c2ccncc2)c(-c2ccc(OCc3ccc4ccccc4n3)cc2)n1`, the results for the Potency in assay [1] and in assay [2] were 12.9 µM (active) and 14.5 µM (active), respectively.
Regarding `Nc1nccc(Oc2ccc(NC(=O)c3c[nH]cc(-c4ccc(F)cc4)c3=O)cc2F)c1Cl`, the Potency in assay [1] is 11.8 µM (active); in assay [2], 10.5 µM (active).
`CNC(=O)c1nn(C)c2c1C(C)(C)Cc1cnc(Nc3ccc(N4CCN(C)CC4)cc3)nc1-2`: the Potency in assay [1] is 515 nM (active) and 662 nM (active).
On the same count and under the same terms, for `CC(C)c1ccccc1Cc1cc(C(=O)Nc2ccc(S(=O)(=O)c3ccccc3C(C)(C)C)cc2)c(O)c(O)c1O` the value was 13.2 µM (active).
For the compound `COc1cccc2c(NCc3ccccc3)nc(-n3c(N)nc4ccccc43)nc12`, the Potency in assay [1] and in assay [2] was 8.33 µM (active) each time.
Regarding `COc1c(N2C[C@@H]3CCCN[C@H]3C2)c(F)cc2c(=O)c(C(=O)O)cn(C3CC3)c12`, the Potency result in assay [1] was “inactive”.
With `Cc1nc(Nc2n[nH]c3c2CN(C(=O)N[C@H](CN(C)C)c2ccccc2)C3(C)C)c2sccc2n1`, the Potency in assay [1] is 10.3 nM (active) and 11.8 nM (active); in assay [2], 16.3 nM (active) and 11.8 nM (active).
As for `COc1cc(C)c(Sc2cnc(NC(=O)c3ccc(CNC(C)C(C)C)cc3)s2)cc1C(=O)N1CCN(C(C)=O)CC1` (centres undefined), the Potency was 8.33 µM (active) and 7.28 µM (active) in assay [1]; 8.33 µM (active) and 5.78 µM (active) in assay [2].
Consider `CC1(C)CCC(c2ccc(Cl)cc2)=C(CN2CCN(c3ccc(C(=O)NS(=O)(=O)c4ccc(N[C@H](CCN5CCOCC5)CSc5ccccc5)c(S(=O)(=O)C(F)(F)F)c4)cc3)CC2)C1`, for which the Potency is 1.03 µM (active) and 1.18 µM (active) in assay [1]; 365 nM (active) and 742 nM (active) in assay [2].
Take `COc1c(OCCCN2CCOCC2)ccc2c3n(c(=NC(=O)c4cnc(N)nc4)nc12)CCN3`: the Potency in assay [1] was 9.4 nM (active) and 24.1 nM (active); in assay [2] it was 8.4 nM (active) and 60.5 nM (active).
For `COc1ccc(-n2nc(C(N)=O)c3c2C(=O)N(c2ccc(N4CCCCC4=O)cc2)CC3)cc1`, the Potency entry in assay [1] is “inactive”.
As for `Cc1ccc(NC(=O)C2(c3ccc4c(c3)OC(F)(F)O4)CC2)nc1-c1cccc(C(=O)O)c1`, the Potency entry in assay [1] and in assay [2] was “inactive” each time.
Regarding `O=c1[nH]nc(Sc2ncc([N+](=O)[O-])s2)n1-c1ccc2c(c1)OCCO2`, the Potency in assay [1] and in assay [2] was 7.42 µM (active) in each case.
As for `CNc1nccc(-c2cccnc2Oc2cc(C(=O)Nc3cccc(C(F)(F)F)c3)ccc2C)n1`, the Potency in assay [1] was 2.58 µM (active) and 3.72 µM (active).
For `NCC(=O)Nc1ccc(-n2nc(C(F)(F)F)cc2-c2ccc3c(ccc4ccccc43)c2)cc1`, the Potency in assay [1] is 1.15 µM (active) and 1.48 µM (active); in assay [2] it was 4.09 µM (active) and 2.09 µM (active).
For the compound `O=C(NC1CCNCC1)c1[nH]ncc1NC(=O)c1c(Cl)cccc1Cl`, the Potency is 0.662 µM (active) in assay [1] and 0.59 µM (active) in assay [2].
Taken in the same sequence, the figures for `O=C1CCC[C@@H]2[C@H]3CCC[N+]4([O-])CCC[C@@H](CN12)[C@@H]34` (some centres undefined) were “inactive” and “inactive”.
On to `Cc1ccc(C(=O)Nc2ccc(CN3CCN(C)CC3)c(C(F)(F)F)c2)cc1C#Cc1cnc2cccnn12`, for which the Potency in assay [1] was 29 nM (active) and 186 nM (active); in assay [2] it was 91.6 nM (active) and 209 nM (active).
On to `CC1COC2(CCN(c3nc(=O)c4cc(C(F)(F)F)cc([N+](=O)[O-])c4s3)CC2)O1` (centres undefined), for which the Potency entry in assay [1] and in assay [2] was “inactive” throughout.
With `COc1cccc2nc(-c3cccs3)nc(NN3C(=O)C=C(C)C3=O)c12`, the Potency in assay [1] was 0.372 µM (active); in assay [2], 0.263 µM (active).
Take `NC(=O)c1cccc2cn(-c3ccc([C@@H]4CCCNC4)cc3)nc12`: the Potency is 4.59 µM (active) and 2.63 µM (active) in assay [1]; 2.9 µM (active) and 2.35 µM (active) in assay [2].
`Clc1cccc(-c2nnnn2Cc2cccnc2)c1Cl`: the Potency result in assay [1] was “inactive”.
Turning to `Nc1ncnc2c1c(-c1cnc3[nH]ccc3c1)nn2C1CCCC1`, the Potency in assay [1] is 365 nM (active) and 417 nM (active); in assay [2] it was 365 nM (active) and 417 nM (active).
Take `C=CC(=O)Nc1cc2c(Nc3ccc(F)c(Cl)c3)ncnc2cc1C#CC(C)(C)N1CCN(C)CC1`: the Potency in assay [1] and in assay [2] was 2.63 µM (active) throughout.
Turning to `CN(C)c1nc(Cc2ccc(NC(=O)c3ccc4ccccc4c3)cc2)nc(Cl)c1CC(=O)O`, the Potency result in assay [1] and in assay [2] was “inactive” each time.
In the case of `Cc1nc2ccc(CN(C)c3ccc(C(=O)N[C@@H](CCC(=O)O)C(=O)O)s3)cc2c(=O)[nH]1`, the Potency in assay [1] was 53.1 nM (active) and 33.2 nM (active); in assay [2], 59.6 nM (active) and 23.5 nM (active).
`COC(=O)Nc1ccc(-c2nc(N3CCOCC3)c3cnn(C4CCN(Cc5cccnc5)CC4)c3n2)cc1`: the values for the Potency in assay [1] and in assay [2] were 0.833 µM (active) and 0.662 µM (active), respectively.
Taken in the same sequence, the figures for `C[C@@H](Oc1cc(-n2cnc3ccc(CN4CCN(C)CC4)cc32)sc1C(N)=O)c1ccccc1C(F)(F)F` were 0.0295 µM (active) and 0.0417 µM (active).
Take `CCN1CCN(CC(=O)Nc2ccc(-c3cccc4c(=O)cc(N5CCOCC5)oc34)c3sc4ccccc4c23)CC1`: the Potency in assay [1] is 66.8 nM (active) and 257 nM (active); in assay [2], 94.4 nM (active) and 257 nM (active).
`CNC(=O)c1cc(Oc2ccc(NC(=O)Nc3cc(C(C)(C)C)nn3-c3ccc4ncccc4c3)c(F)c2)ccn1`: the Potency in assay [1] is 3.65 µM (active) and 4.17 µM (active); in assay [2] it was 7.28 µM (active) and 5.25 µM (active).
In the case of `COc1cc2c(Nc3ccc(NC(=O)c4ccccc4)cc3)ncnc2cc1OCCCN1CCOCC1`, the Potency is 5.15 µM (active) and 4.68 µM (active) in assay [1]; 5.15 µM (active) and 934 nM (active) in assay [2].
For the compound `Cc1cnc(Nc2ccc(F)cc2Cl)nc1-c1c[nH]c(C(=O)N[C@H](CO)c2cccc(Cl)c2)c1`, the Potency in assay [1] is 2.9 µM (active) and 18.6 µM (active); in assay [2], 3.65 µM (active) and 14.8 µM (active).
Turning to `COc1cc2c(Oc3ccc4[nH]c(C)cc4c3F)ncnc2cc1OCCCN1CCCC1`, the Potency is 4.59 µM (active) and 6.61 µM (active) in assay [1]; 7.28 µM (active) and 7.42 µM (active) in assay [2].
Regarding `O=c1[nH]c(=O)n(C2CCCO2)cc1F` (centres undefined), the Potency result in assay [1] and in assay [2] was “inactive” each time.
For `CC(C)(O)c1cc2nc(-c3cnc(N)nc3)nc(N3CCOCC3)c2s1`, the Potency in assay [1] and in assay [2] was 0.372 µM (active) throughout.
Regarding `Cc1cc(C(=O)N2CCN(c3cccc(Cl)c3)CC2)n(-c2ccccc2)n1`, the Potency in assay [1] was 2.09 µM (active); in assay [2], 1.32 µM (active).
As for `CN(C)CCCN=c1c2ccccc2n(C)c2[nH]c(=O)n(C)c(=O)c12`, the Potency is 13.2 µM (active) in assay [1] and 11.8 µM (active) in assay [2].
Consider `Cc1cnc(-c2cnc(NCCNc3ccc(C#N)cn3)nc2-c2ccc(Cl)cc2Cl)[nH]1`, for which the Potency in assay [1] is 4.59 µM (active) and 3.72 µM (active); in assay [2], 3.25 µM (active) and 3.72 µM (active).
